This is one part of a sample in which hits are shown more often than they occur.
CBX7 inh: CBX7 inhibition, primary AlphaScreen; normalised signal (fraction of DMSO) (concentration not given with the values); AlphaScreen His6-CBX7 / biotin-H3K27me3 peptide binding; hits give low values; 66,000 compounds, 1.1% hits; in the data active = normalised signal below about 0.5
Target sequence (O95931 whole entry, looked up): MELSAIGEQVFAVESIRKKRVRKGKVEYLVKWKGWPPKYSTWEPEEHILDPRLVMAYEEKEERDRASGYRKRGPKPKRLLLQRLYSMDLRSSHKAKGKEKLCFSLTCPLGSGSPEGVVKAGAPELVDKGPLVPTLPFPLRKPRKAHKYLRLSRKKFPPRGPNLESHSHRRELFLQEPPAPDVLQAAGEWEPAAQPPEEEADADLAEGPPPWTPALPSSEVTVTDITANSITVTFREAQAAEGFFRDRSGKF
Numbers stand for hits; – = inactive.

SMILES	CBX7 inh
Cc1ccc2nc(-c3ccccn3)c(NC3CCCC3)n2c1	0.12
O=C(Nc1ccc2oc(-c3cccc(F)c3)nc2c1)c1ccc(-c2ccccc2)cc1	–
CCCC1CCC(c2ccc(-c3noc(-c4ccc(O)c(F)c4)n3)cc2)CC1 (stereo not drawn)	0.49
Cc1ccc(-c2nc3ccccn3c2Nc2ccc3c(c2)OCO3)cc1	0.35
COC(=O)CNc1c(-c2c[nH]c3ccccc23)nc2ccc(Br)cn12	–
CN(c1ccccc1)S(=O)(=O)c1ccc(C(=O)Nc2nc(-c3ccccn3)cs2)cc1	0.17
CCCCOc1ccc(C(O)(CCC)CCN2CCOCC2)cc1 (stereo not drawn)	–
O=C(Nc1ccc(-c2nc3ccccc3[nH]2)cc1)c1ccccc1Cl	–
COc1ccc(-c2cc3nc(C)c(CCC(=O)Nc4ccccc4C)c(C)n3n2)c(OC)c1	–
CCOc1ccc(NC(=O)c2c(NC(=O)c3ccncc3)sc3c2CCCCC3)cc1	–
COc1ccc(CN(C)CCc2ccccn2)cc1OC	0.469
CCn1c(C(=O)N2CCC(C(=O)NCCCN3CCc4ccccc4C3)CC2)cc2sccc21	–
Cc1[nH]c2ccc(-c3nnc(SCCc4ccccc4)n3-c3ccccc3)cc2c1C	–
c1ccc(-c2nc3ccccn3c2Nc2ccc3c(c2)OCCO3)cc1	–
COc1cc(C(=O)Nc2ccc3nc(N4CCC(C)CC4)cc(C)c3c2)ccc1Br	–
O=C(Nc1ccc(F)c(F)c1)C1CCN(S(=O)(=O)c2cnc[nH]2)CC1	–
Oc1ccc(-c2nc(-c3ccccc3)c(-c3ccc(Oc4ccccc4)cc3)[nH]2)cc1O	0.45
COc1ccc(-c2nnc(NC(=O)c3ccc(S(=O)(=O)N4CCC(C)CC4)cc3)o2)c(OC)c1	–
CCc1cc2c(=O)c(-c3nc4ccccc4n3C)c(C)oc2c(CN2CCCCC2)c1O	–
COc1ccccc1NC(CNS(=O)(=O)c1ccccc1)c1ccccc1 (stereo not drawn)	0.47
O=C(C1CCCN(c2nc3ccccc3[nH]2)C1)N1CCN(c2ccccc2)CC1 (stereo not drawn)	–
CCOC(=O)c1cnc2ccc(OCC)cc2c1Nc1ccc(C)c(C)c1	–
COc1ccccc1NC(=O)Cn1cnc2sc(C(=O)N3CCC(C(N)=O)CC3)c(C)c2c1=O	–
COC(=O)c1cccc(CNCCc2c(C)[nH]c3ccc(OC)cc23)c1	–
CCC(Sc1nc(-c2ccccc2)cc(-c2ccccc2)n1)C(=O)Nc1cc(C)on1 (stereo not drawn)	–
SMILES	CBX7 inh
COc1cccc(CNc2ccc3c(c2)ncn3C(C)C)c1OC	–
CCOC(=O)c1cnc2ccc(OCC)cc2c1N1CCCCCC1	–
O=C(CSc1ncnc2sc3c(c12)CCC3)Nc1cc(C(F)(F)F)ccc1Cl	–
CCOC(=O)c1cnc2cc(C(F)(F)F)ccc2c1N1CCN(c2ccccc2OC)CC1	–
O=C(COc1ccccc1)Nc1nc(-c2ccc(Cl)cc2)cs1	–
Cc1ccc(S(=O)(=O)N(C)c2cccc3cccnc23)cc1	–
CCc1nnc(NC(=O)c2ccc(S(=O)(=O)N(CC)CC)cc2)o1	0.1
Cc1nc(C)c(-c2csc(Nc3cccc(O)c3)n2)s1	–
CCCc1nc2ccccc2n1CC(O)COc1c(C)cc(C)cc1C (stereo not drawn)	–
Cc1cccc2nc(-c3ccccn3)c(Nc3ccccc3)n12	0.0053
COc1ccc(S(=O)(=O)Nc2cccc(C)c2C)c2cccnc12	–
N#Cc1nc(COc2cccc(Cl)c2)oc1NCc1cccnc1	–
CC(C)CN(CC(C)C)S(=O)(=O)c1ccc(C(=O)Nc2nnc(C3CC3)o2)cc1	0.0062
O=C(CC1Sc2ccccc2NC1=O)Nc1ccc2c(c1)OCO2 (stereo not drawn)	–
Cc1cccc(C)c1Nc1c(-c2ccccn2)nc2ncccn12	0.011
Clc1ccc2nc(-c3ccccn3)c(Nc3ccc4c(c3)OCO4)n2c1	–
Cc1ccc(-c2nc3ncccn3c2NC2CCCC2)cc1	–
N#Cc1nc(COc2ccc(F)cc2)oc1N1CCCCC1	0.42
Cc1cccc(CC(=O)N2CC(=O)Nc3ccc(Cl)cc3C2c2ccc(F)cc2)c1 (stereo not drawn)	–
CCc1ccc(NC(=O)CSc2nccn2-c2cccc(OC)c2)cc1	–
CC(C)(C)N1C(=O)c2ccccc2C1C(=O)NC1CCCC1 (stereo not drawn)	–
Cc1cc(N2CCN(C(c3ccccc3)c3ccccc3)CC2)nc(-c2ccccc2O)n1	–
CCOC(=O)c1cnc2ccc(OCC)cc2c1N1CCN(c2ccccc2)CC1	–
O=C1Nc2ccccc2Oc2cc([N+](=O)[O-])cc(Oc3cccc(Cl)c3)c21	0.371
COc1cc(/C=C/c2cc(C(F)(F)F)[nH]c(=O)n2)cc(Br)c1O	–
SMILES	CBX7 inh
CCOC(=O)N1CCN(c2c(NC(C)(C)C)c(=O)c2=O)CC1	–
COc1cccc(Nc2ncccc2C(=O)Nc2cccc(C(F)(F)F)c2)c1	–
O=C(c1c[nH]c2ccc(S(=O)(=O)N3CCCCC3c3cccnc3)cc2c1=O)N1CCCC1 (stereo not drawn)	–
CCOCCCN1C(=O)c2ccccc2C1C(=O)NC1CCC(C)CC1 (stereo not drawn)	–
NC(=O)c1ccc(-n2nnnc2SCC(=O)Nc2ccccc2)cc1	–
Cc1c(-c2ccccc2)nc2sc3c(c2c1N)CCCCC3	–
COc1cccc(CN2C(=O)c3ccccc3C2C(=O)NCc2cccnc2)c1 (stereo not drawn)	–
Cc1ccc(CCNC(=O)c2ccc(CNc3c(N4CCC(C)CC4)c(=O)c3=O)cc2)cc1	–
O=C(c1ccc2c(c1)N(Cc1ccccc1)CCS2)N1CCN(Cc2ccccc2)CC1	0.37
Cc1ccc(S(=O)(=O)Nc2cccc3cccnc23)cc1	0.0846
Cc1ccccc1Nc1c(-c2ccc(N(C)C)cc2)nc2cccc(C)n12	0.46
COc1cccc(CNC(=O)CCc2cn(Cc3ccc(C)cc3)c3ccccc23)c1	–
Cc1[nH]nc(-c2ccc(O)c(C)c2O)c1Oc1ccccc1	–
O=C1CC(c2ccc(F)cc2)Sc2ccccc2N1 (stereo not drawn)	–
Cc1cc(C)cc(NC(=O)C2CCN(S(=O)(=O)c3ccc(F)cc3)CC2)c1	–
COc1ccc(Nc2c(-c3ccccn3)nc3ccc(Br)cn23)cc1	–
Cc1cc(C)c(-c2csc(NC(=O)c3cccc(Oc4ccccc4)c3)n2)c(C)c1	–
Cc1ccc(NC(=O)CSc2nccn2-c2ccc(Cl)cc2)cc1	–
O=C(CSc1nccn1-c1ccccc1)Nc1ccc(Br)cc1	–
Cc1cccc(Nc2nc3nonc3n3c(C)nnc23)c1C	–
CCN(CCCNC(=O)CCCN1C(=O)COc2ccc(C)cc21)c1cccc(C)c1	–
CCC(=O)Nc1nc(C)c(-c2csc(Nc3ccccn3)n2)s1	–
COC(=O)CNc1c(-c2ccccn2)nc2ccccn12	0.28
COc1ccc(Nc2cc(C(=O)NCCCN(CC(C)C)CC(C)C)c3ccccc3n2)cc1OC	–
COc1ccc(-c2nc(CN3CCC(C(=O)NCCc4ccc(Cl)cc4)CC3)c(C)o2)cc1OC	–
SMILES	CBX7 inh
Cc1nc(C)c(-c2csc(Nc3cccc(C(=O)O)c3)n2)s1	–
COc1ccc(C2CC(=O)N(CC(=O)Nc3cc(Cl)ccc3OC)c3ccccc3S2)cc1 (stereo not drawn)	–
COCCNC(=O)c1c[nH]n2c(=O)cc(C3CCNCC3)nc12	–
COc1ccc(N2CCN(c3oc(COc4ccccc4OC)nc3C#N)CC2)cc1	–
Cc1nnc(NC(=O)c2ccc(S(=O)(=O)N3CC(C)CC(C)C3)cc2)o1 (stereo not drawn)	0.39
COc1ccc(-c2nc3ccccc3o2)cc1NC(=O)COc1cccc(C)c1C	–
CCc1ccc(NS(=O)(=O)c2ccc3[nH]cc(C(=O)NCCC(C)C)c(=O)c3c2)cc1	–
Cc1ccc(-c2nc(SCC(=O)Nc3ccc4c(c3)OCCO4)c(-c3ccccc3)[nH]2)cc1	–
Cc1ccc(NC(=O)C2CCCN(S(=O)(=O)c3cccs3)C2)cc1F (stereo not drawn)	–
CCCCN(C)S(=O)(=O)c1ccc(C(=O)Nc2nnc(C3CC3)o2)cc1	0.034
